Here are results for 32 compounds from PubChem BioAssay AID720706 (Broad Institute, 2013).

Screen size: about 350,000 compounds; about 5,500 (1.6%) were called active.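 Rule for the calls: active = significant combined selectivity score with lowered wild-type GFP, culture density cut under 30%, mutant RFP and density less affected; inactive = any of these conditions unmet.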 What follows is part of a selection rich in actives, with near analogues and random picks from the rest.

The assay in a line: GFP drop in mixed WT/humanized-ribosome E. coli culture – GFP/RFP fluorescence, OD600, single point, bacterial rRNA inhibitor project, primary screen (AID 720706). To be noted: E. coli WT GFP vs humanized-ribosome RFP mutants, 24 h; GFP signal change (wild-type ribosome): stronger effect = lower value, DMSO median 0, no signal -100; OD600 change: measured here: OD600 growth, DMSO median 0, no signal -100; RFP signal change: measured here: RFP humanized mutant strains, DMSO median 0, no signal -100, concentration not given here.
Consider `CCCNC(=O)N1CC(=O)N2[C@@H](CO)[C@H](c3ccc(-c4ccc(C)cc4)cc3)[C@@H]2C1`, for which the GFP signal change (wild-type ribosome) is 2.33% (inactive), the OD600 change was 1.16% and the RFP signal change was -7.67%.
Take `CCn1c(CNC(=O)c2cc(OC)c(OC)c(OC)c2)cc2cc(C)ccc21`: the GFP signal change (wild-type ribosome) is 15.4% (inactive), the OD600 change was 1.59% and the RFP signal change was -1.24%.
On the same counts, the results for `COc1ccc(/C=C2\CCc3ccccc3C2=O)c(OC)c1OC` are -21.9% (active), -16.9% and -4.31%.
Take `O=C(NCC[C@H]1CC[C@@H](NC(=O)c2ccncc2)[C@@H](CO)O1)Nc1ccc(Cl)cc1`: the GFP signal change (wild-type ribosome) was -17.2% (inactive), the OD600 change was -25.9% and the RFP signal change amounted to -0.789%.
On to `COc1cccc(CNC(=O)[C@H]2CCCN2C(=O)[C@H]2CCCN2C(=O)c2ccc(F)cc2)c1`, for which the GFP signal change (wild-type ribosome) is 2.11% (inactive), the OD600 change was 11.4% and the RFP signal change is -3.48%.
Consider `Cc1n[nH]c(C)c1S(=O)(=O)N1CCCC(C(=O)Nc2ccc(Br)cc2)C1` (stereo unspecified), for which the GFP signal change (wild-type ribosome) was -18.5% (active), the OD600 change was -8.94% and the RFP signal change is 2.17%.
In the same order, the values of `COc1ccc(OC)c(-c2csc(NC(=O)C3=NNC(=O)CC3)n2)c1` are -21.6% (inactive), -29.6% and -5.17%.
On to `COc1ccc(NC(=O)c2cc3nc(-c4ccccc4)cc(C)n3n2)cc1OC`, for which the GFP signal change (wild-type ribosome) was -22% (inactive), the OD600 change was determined as -22.4% and the RFP signal change is -6.99%.
`Cc1cccc(NC(=S)NCCc2ccc(Cl)cc2)c1C`: the GFP signal change (wild-type ribosome) was -5.8% (inactive), the OD600 change was -24.2% and the RFP signal change stood at 6.65%.
For `O=C(Nc1ccccc1)N1CCCCN2[C@H](CO)[C@@H](c3ccc(-c4ccccc4F)cc3)[C@H]2C1`, the GFP signal change (wild-type ribosome) is -59.5% (inactive), the OD600 change is -71.8% and the RFP signal change is -17.2%.
For `O=C(NNC(=S)Nc1ccc(Br)cc1Cl)c1ccco1`, the GFP signal change (wild-type ribosome) is -55.5% (inactive), the OD600 change was found to be -76.6% and the RFP signal change was -26.1%.
With `COc1ccccc1CC(=O)NCCc1c[nH]c2ccccc12`, the GFP signal change (wild-type ribosome) was -17.2% (active), the OD600 change is -2.84% and the RFP signal change was 2.84%.
As to `COc1ccc(-c2ccc([C@@H]3[C@@H](CO)N4C(=O)CN(Cc5ccccc5)C[C@@H]34)cc2)cc1`, the GFP signal change (wild-type ribosome) was 0.0065% (inactive), the OD600 change came to -2.91% and the RFP signal change was 0.737%.
In the case of `CN1C(CC(=O)Nc2ccc(Br)cc2)c2ccccc2CC1(C)C` (stereo unspecified), the GFP signal change (wild-type ribosome) was -26.3% (active), the OD600 change is -20.9% and the RFP signal change stood at -0.455%.
In the case of `COc1cc(/C=C/C(=O)OCC(=O)c2ccccc2)cc(OC)c1OC`, the GFP signal change (wild-type ribosome) was -32.8% (inactive), the OD600 change worked out at -28.1% and the RFP signal change was -5.92%.
Consider `C[C@@H]1CN([C@@H](C)CO)C(=O)c2cccc(NC(=O)Nc3ccc(F)cc3)c2O[C@H]1CN(C)Cc1ccc(-c2ccccc2)cc1`, for which the GFP signal change (wild-type ribosome) was -7.51% (inactive), the OD600 change is -2.98% and the RFP signal change is -0.352%.
For `O=C(N/N=C/c1ccc(OCc2ccccc2)cc1)c1ccc(O)cc1`, the GFP signal change (wild-type ribosome) was -18.6% (active), the OD600 change was 6.25% and the RFP signal change worked out at 7.26%.
Regarding `CN(C)CCCNC(=O)C[C@H]1C=C[C@@H](NC(=O)Cc2cccnc2)[C@H](CO)O1`, the GFP signal change (wild-type ribosome) is -1.21% (inactive), the OD600 change came out at 6.35% and the RFP signal change came to -1.98%.
In the case of `O=C(CCC(=O)c1cccs1)Nc1nc2ccccc2s1`, the GFP signal change (wild-type ribosome) was -21.4% (active), the OD600 change is -16.4% and the RFP signal change came to -0.615%.
As for `O=C(C[C@@H]1C[C@H]2c3cc(NS(=O)(=O)c4ccc(F)cc4)ccc3O[C@H]2[C@H](CO)O1)NCCc1ccccc1`, the GFP signal change (wild-type ribosome) was 0.771% (inactive), the OD600 change was -17.4% and the RFP signal change came to 2.06%.
As for `COc1ccc2c3c(n(C)c2c1)[C@H](CO)N(C(=O)c1ccc(F)cc1)CC31CCN(C(C)=O)CC1`, the GFP signal change (wild-type ribosome) was -0.941% (inactive), the OD600 change is 9.11% and the RFP signal change worked out at -3.57%.
Regarding `CO[C@H]1CN(C)C(=O)c2ccc(NC(C)=O)cc2OC[C@@H](C)N(C(=O)CN(C)C)C[C@@H]1C`, the GFP signal change (wild-type ribosome) was -1.24% (inactive), the OD600 change was 6.54% and the RFP signal change amounted to -4.25%.
As to `C=CCNc1nc(Nc2ccc(Cl)cc2)nc(OC)n1`, the GFP signal change (wild-type ribosome) was -33.3% (inactive), the OD600 change is -34% and the RFP signal change was -2.27%.
Take `CS(=O)(=O)N1CCCCN2[C@H](CO)[C@H](c3ccc(-c4cccc(C#N)c4)cc3)[C@H]2C1`: the GFP signal change (wild-type ribosome) is -2.77% (inactive), the OD600 change came to 2.86% and the RFP signal change was 1.13%.
Regarding `Cc1ccc(C(=O)NN(CCC#N)C2=NS(=O)(=O)c3ccccc32)cc1`, the GFP signal change (wild-type ribosome) was 11% (inactive), the OD600 change stood at 11% and the RFP signal change amounted to 1.04%.
`OCCN(Cc1ccccc1)Cc1ccc(Cl)cc1`: the GFP signal change (wild-type ribosome) is -23% (active), the OD600 change was -9.66% and the RFP signal change amounted to 0.44%.
`C[C@@H]1CN([C@H](C)CO)C(=O)c2cc(NC(=O)Nc3ccccc3)ccc2O[C@@H](C)CCCCO[C@@H]1CN(C)S(=O)(=O)c1ccc(F)cc1`: the GFP signal change (wild-type ribosome) was 1.72% (inactive), the OD600 change is -2.21% and the RFP signal change is -3.62%.
On to `Cc1ccc2c(N)c(C(=O)c3ccccc3)sc2n1`, for which the GFP signal change (wild-type ribosome) is -33.7% (active), the OD600 change is -0.632% and the RFP signal change was found to be -10.4%.
In the case of `C[C@@H]1CN([C@H](C)CO)C(=O)c2c(c3ccccc3n2C)-c2ccccc2CO[C@@H]1CN(C)Cc1ccccc1C(F)(F)F`, the GFP signal change (wild-type ribosome) is 3.48% (inactive), the OD600 change is -2.02% and the RFP signal change is -4.51%.
For `COCCn1c(SCC(=O)Nc2ccc(F)cc2F)nc2c(c1=O)SCC2`, the GFP signal change (wild-type ribosome) is 0.103% (inactive), the OD600 change came out at -1.78% and the RFP signal change is -3.71%.
Take `CCS(=O)(=O)N1CC(=O)N2[C@H](C1)[C@@H](c1ccc(C#Cc3ccc(F)cc3)cc1)[C@@H]2CO`: the GFP signal change (wild-type ribosome) was -26.6% (inactive), the OD600 change is -55.5% and the RFP signal change is 8.02%.
As for `CCN(CC)S(=O)(=O)c1ccc(N2CCOCC2)c(NC(=O)c2ccc(=O)n(C)n2)c1`, the GFP signal change (wild-type ribosome) was 18.6% (inactive), the OD600 change was 11.8% and the RFP signal change was -3.6%.
